Test results published in PubChem BioAssay (NCI).
This is part of a sample that, as a whole, favours compounds with a hit. Of some 79,000 tested, about 15% had one in any assay. Calls of active or inactive are those of the source. Rule as the data show it: active = growth inhibition above about 70%; inactive = the rest.

Assay: NCI Yeast Anticancer Drug Screen. Data for the mlh1 strain (AID 171);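 also: 0% = growth of vehicle-treated control cultures of the same strain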
Conditions: S. cerevisiae mlh1 strain growth inhibition, stronger effect = higher value
Experimental: Growth inhibition of yeast strains with defined genetic alterations is measured as a screen for potential anti-cancer activity. Selected strains with alterations in DNA damage repair or cell cycle control were exposed to compounds and growth inhibition was measured relative to vehicle treated controls. The strain used in this assay is mlh1

Measured: growth inhibition

COc1cc2ccc(/C=C\[N+](=O)[O-])cc2cc1OC
active: at 33.0 µM 98% | at 100.0 µM 97%
inactive: at 1.2 µM -36% | at 3.7 µM -36% | at 11.0 µM 19%

O=C(c1ccc(Cl)cc1)C1OC12C(=O)Nc1ccccc12 (stereo not given)
inactive: at 1.2 µM 8%
active: at 3.7 µM 99% | at 11.0 µM 99% | at 33.0 µM 99% | at 100.0 µM 99%

S=C(N/N=C(/c1ccccc1)c1ccccn1)N1CCCCCC1
inactive: at 1.2 µM -3% | at 3.7 µM -2% | at 11.0 µM 4% | at 33.0 µM 1% | at 100.0 µM -1%

O=C1C2C=CC1C1C(=O)OC(=O)C21 (stereo not given)
inactive: at 1.2 µM -45% | at 3.7 µM -53% | at 11.0 µM -39% | at 33.0 µM -64% | at 100.0 µM -55%

O=C(NCCCCNCCCNC(=O)c1cc(-c2ccccc2)nc2ccccc12)c1cc(-c2ccccc2)nc2ccccc12
inactive: at 1.2 µM 0% | at 3.7 µM -1% | at 11.0 µM 0% | at 33.0 µM 63%
active: at 100.0 µM 94%

CC(C)/C(Cl)=N\OC(=O)Nc1ccccc1F
inactive: at 1.2 µM 3% | at 3.7 µM 5% | at 11.0 µM 14% | at 33.0 µM 22% | at 100.0 µM 20%

COC1=CC(=O)C(C2(OC(C)C)OC(=O)C(Cl)=C2Cl)=CC1=O (stereo not given)
inactive: at 1.2 µM 2% | at 3.7 µM 27%
active: at 11.0 µM 99% | at 33.0 µM 99% | at 100.0 µM 99%

NC(=O)NN=C(CS)CS
inactive: at 1.2 µM 0% | at 3.7 µM -1% | at 11.0 µM 3% | at 33.0 µM 14% | at 100.0 µM 60%
